Assay results: PubChem BioAssay (Tox21)
Several values for one entry are separate records, joined by “and”; a condition that tells them apart may be missing. Identical values can stand only once. Inconclusive results are not listed. A call without a number means that no potency is given here. More than one record can exist for a structure, and the calls need not agree. Activity calls are given as the source filed them. Unless noted, calls follow the shape of the full dose curve.

How the values were obtained:
[1] = qHTS assay to identify small molecule agonists of the vitamin D receptor (VDR) signaling pathway - cell viability counter screen (AID 743224; active = well fitted curve in the direction sought with a large enough effect in the repeat runs; an effect the other way counts as inactive or inconclusive; also: nearly all actives have a fitted effect of over 50% in size; also: potency is read from the fitted curve at half-maximal effect); details: VDR-bla HEK293T viability, CellTiter-Glo luminescence, 16 h; series mostly up to 62.6 µM
Summary of the method: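 VDR-bla cells, 4 h after plating, exposed to compounds for 16 h at 37C; viability then read in the same wells as CellTiter-Glo luminescence after 30 min at room temperature, following the bla FRET read.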

[2] = qHTS assay to identify small molecule antagonists of the vitamin D receptor (VDR) signaling pathway - cell viability counter screen (AID 743225; active = well fitted curve in the direction sought with a large enough effect in the repeat runs; an effect the other way counts as inactive or inconclusive; also: nearly all actives have a fitted effect of over 50% in size; also: potency is read from the fitted curve at half-maximal effect); details: VDR-bla HEK293T viability, CellTiter-Glo luminescence, 16 h; series mostly up to 61 µM
Summary of the method: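 Cells (VDR-UAS-bla HEK 293T) are plated, rested 4 h at 37C, dosed with compound and 3 nM final 1-alpha,25-dihydroxy vitamin D3, and incubated 16 h. Viability is taken from CellTiter-Glo luminescence in the reporter wells.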

[3] = qHTS assay to identify small molecule agonists of the NFkB signaling pathway - cell viability counter screen (AID 1159515); details: NFkB-bla ME-180 viability, CellTiter-Glo luminescence, 5 h; series mostly up to 61 µM; also: nearly all actives have a fitted effect of over 55% in size; also: potency is read from the fitted curve at half-maximal effect
Summary of the method: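 NFkB-bla ME-180 cells, 2,000/well, plated overnight at 37 C; compound added for 5 hr at 37 C. Viability read in the same wells as the bla reporter, by CellTiter-Glo luminescence after 30 min at room temperature.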

[4] = qHTS assay to identify small molecule agonists of the endoplasmic reticulum stress response signaling pathway (AID 1159516; active = well fitted activation curve with a large enough effect in the signal ratio in the repeat runs, not every such curve was filed as active; the % refers to the signal ratio); details: ESRE-bla HeLa, ER stress beta-lactamase reporter, 5 h; series mostly up to 61 µM
Summary of the method: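 CellSensor ESRE-bla HeLa cells, 1,500 per well, plated overnight, then exposed to compounds for 5 hr at 37 C. Beta-lactamase reporter read with LiveBLAzer B/G FRET substrate after 2 hr at room temperature, 405 nm excitation, 460 and 530 nm emission.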

[5] = qHTS assay to identify small molecule agonists of the endoplasmic reticulum stress response signaling pathway - cell viability counter screen (AID 1159517); details: ESRE-bla HeLa viability, CellTiter-Glo luminescence, 5 h; series mostly up to 61 µM; also: nearly all actives have a fitted effect of over 50% in size; also: potency is read from the fitted curve at half-maximal effect
Summary of the method: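 Luminescence readout: CellTiter-Glo, 30 min RT, same wells as the ESRE-bla reporter read. HeLa ESRE-bla, 1,500 cells/well, o/n 37 C; cpd 5 hr 37 C/5% CO2.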

[6] = qHTS assay to identify small molecule antagonists of the retinoid-related orphan receptor gamma (ROR-gamma) signaling pathway - cell viability counter screen (AID 1159520; active = well fitted curve in the direction sought with a large enough effect in the repeat runs; an effect the other way counts as inactive or inconclusive; also: nearly all actives have a fitted effect of over 50% in size; also: potency is read from the fitted curve at half-maximal effect); details: Tet-on RORgamma CHO cells viability, ATP luminescence, 16 h; series mostly up to 92.4 µM
Summary of the method: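 Tet-on ROR gamma CHO cells (1,000/well) were plated 4 hr, given compounds in DMSO for 2 hr at 37 C, then induced with 1 uM final doxycycline for 16 hr. Viability was read as ATP by CellTiter-Glo luminescence after 30 min.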

[7] = qHTS assay to identify small molecule agonists of the AP-1 signaling pathway (AID 1159526); details: ME-180 AP-1-bla reporter, beta-lactamase FRET ratio, 5 h; series mostly up to 76.8 µM; also: potency is read from the fitted curve at half-maximal effect
[8] = biological target: Retinoic acid receptor RXR-alpha (Homo sapiens) (UniProt P19793); test: qHTS assay to identify small molecule agonists of the RXR signaling pathway (AID 1159527); details: HEK293T RXRa-UAS-bla, beta-lactamase ratio, 16 h; series mostly up to 76.8 µM; also: nearly all actives have a fitted effect of over 35% in size; also: potency is read from the fitted curve at half-maximal effect
Retinoic acid receptor RXR-alpha (Homo sapiens), sequence (P19793 whole entry, looked up): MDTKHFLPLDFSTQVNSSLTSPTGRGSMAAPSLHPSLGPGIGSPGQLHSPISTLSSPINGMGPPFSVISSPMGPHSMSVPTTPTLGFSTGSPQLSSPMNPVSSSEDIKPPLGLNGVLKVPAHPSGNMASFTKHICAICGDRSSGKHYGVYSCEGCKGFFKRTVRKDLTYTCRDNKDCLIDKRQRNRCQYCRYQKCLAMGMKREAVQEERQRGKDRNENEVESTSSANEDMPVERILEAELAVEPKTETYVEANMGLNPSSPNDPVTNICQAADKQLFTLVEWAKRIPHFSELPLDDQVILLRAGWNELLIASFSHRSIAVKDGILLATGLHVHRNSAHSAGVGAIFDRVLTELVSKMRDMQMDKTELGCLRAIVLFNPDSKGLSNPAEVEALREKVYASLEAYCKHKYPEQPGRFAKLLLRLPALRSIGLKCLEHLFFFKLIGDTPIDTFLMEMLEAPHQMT
Summary of the method: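 qHTS of the Tox21 10K library in GeneBLAzer RXR-alpha HEK 293T cells carrying a beta-lactamase reporter […]; 16 hr treatment, 9-cis retinoic acid as agonist control, FRET read-out.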

[9] = qHTS assay to identify small molecule agonists of the AP-1 signaling pathway - cell viability counter screen (AID 1159525); details: ME-180 AP-1-bla cells viability, ATP luminescence, 5 h; series mostly up to 76.8 µM; also: nearly all actives have a fitted effect of over 55% in size; also: potency is read from the fitted curve at half-maximal effect
Summary of the method: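 ME-180 AP-1-bla, 2500 cells/well, Opti-MEM + 0.5% dialyzed FBS; overnight 37 °C; cpd 15-pt titration, 5 h 37 °C; CellTiter-Glo 30 min RT; luminescence read; normalised to TOAB and DMSO controls.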

[10] = biological target: Nuclear receptor ROR-gamma (Homo sapiens) (UniProt P51449); test: qHTS assay to identify small molecule antagonists of the retinoid-related orphan receptor gamma (ROR-gamma) signaling pathway (AID 1159521; active = well fitted curve in the direction sought with a large enough effect in the repeat runs; an effect the other way counts as inactive or inconclusive; also: nearly all actives have a fitted effect of over 50% in size; also: potency is read from the fitted curve at half-maximal effect); details: Tet-on RORgamma CHO cells, RORE-luciferase, 16 h; series mostly up to 92.4 µM
Summary of the method: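 RORγ antagonism is scored from reduced reporter luminescence in Tet-on CHO cells. Induction used 1 uM final doxycycline hyclate for 16 h at 37 C, following a 2 h compound exposure.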

Row | Compound | Potency [1] | Potency [2] | Potency [3] | outcome [4] | Potency [5] | Potency [6] | Potency [7] | Potency [8] | Potency [9] | Potency [10]
1 | O=C(O)COc1ccc(Cl)cc1Cl | inactive | inactive | inactive | inactive | inactive | inactive | inactive | inactive |  | 
2 | O=C(O)c1ccccc1O | inactive | inactive | inactive | inactive | inactive | inactive | inactive | inactive | inactive | 
3 | C=CCOC(Cn1ccnc1)c1ccc(Cl)cc1Cl (stereo not drawn) | 54.9 µM (active) and inactive | inactive | inactive |  | inactive | inactive |  | inactive |  | 21.8 µM (active) and 29.8 µM (active)
4 | COP(=O)(OC)C(O)C(Cl)(Cl)Cl (stereo not drawn) |  | inactive | inactive | inactive | inactive | inactive | inactive | inactive |  | inactive
5 | Nc1ccc(-c2ccc(N)c(Cl)c2)cc1Cl | inactive | inactive | inactive |  | inactive | inactive and 48.6 µM (active) | inactive | inactive | inactive | 68.6 µM (active)
6 | CC[n+]1ccccc1 |  | inactive | inactive | inactive | inactive | inactive | inactive | inactive |  | inactive and 1.71 µM (active)
7 | O=C(O)C(Cl)Cl |  | inactive | inactive | inactive | inactive | inactive | inactive | inactive and 3.09 µM (active) |  | inactive
8 | CCCC[n+]1ccc(C)cc1 |  | inactive and 48.7 µM (active) | inactive | inactive | inactive | inactive and 60.8 µM (active) | 13.8 µM (active) and inactive | inactive | inactive and 48.7 µM (active) | 
9 | N#CS |  | inactive | inactive | inactive | inactive | inactive | inactive | inactive |  | 
10 | CCCC[n+]1cccc(C)c1 |  | inactive | inactive | inactive | inactive | inactive | inactive | inactive |  | inactive
11 | CCCCCCCCCCCCCC[P+](CCCCCC)(CCCCCC)CCCCCC |  | 19.6 µM (active) and 17.5 µM (active) | 19.6 µM (active) and 24.7 µM (active) and inactive | inactive | 31 µM (active) and 27.8 µM (active) and inactive | 9.73 µM (active) and 19.5 µM (active) | inactive |  |  | 
12 | CCCCCCCCCCn1cc[n+](C)c1 |  |  | inactive |  |  | inactive | inactive |  | inactive | 7.73 µM (active) [middle of 5 runs]
13 | CCCCCCCCCCCCOS(=O)(=O)O |  | 34.7 µM (active) and inactive | inactive | inactive | inactive | inactive | inactive | inactive | 55 µM (active) and inactive | 
14 | CC(Cl)(Cl)C(=O)O |  | inactive | inactive | inactive | inactive | inactive | inactive | inactive |  | inactive
15 | CC(=O)O |  | inactive | inactive | inactive | inactive | inactive | inactive | inactive |  | 
16 | Oc1ccccc1-c1ccccc1 |  | inactive | inactive | inactive | inactive | inactive | inactive | inactive |  | inactive
17 | O=S(=O)(O)O | inactive | inactive | inactive | inactive | inactive | inactive | inactive | inactive |  | 

Row | Compound | Potency [1] | Potency [2] | Potency [3] | outcome [4] | Potency [5] | Potency [6] | Potency [7] | Potency [8] | Potency [9] | Potency [10]
18 | CC[N+]1(C)CCCC1 |  | inactive | inactive | inactive | inactive | inactive | inactive | inactive |  | inactive
19 | CCCCn1cc[n+](C)c1C |  | inactive | inactive | inactive | inactive | inactive | inactive | inactive |  | 
20 | CCCCn1cc[n+](C)c1 |  | inactive | inactive | inactive | inactive | inactive | inactive | inactive |  | 
21 | CCNc1nc(Cl)nc(NCC)n1 |  | inactive | inactive | inactive | inactive | inactive | inactive | inactive and 12.2 µM (active) |  | 48.8 µM (active) and inactive
22 | O=[N+]([O-])O |  | inactive | inactive | inactive | inactive | inactive | inactive | inactive and 21.9 µM (active) |  | 
23 | O=c1nc(O)n(Cl)c(=O)n1Cl |  | inactive | inactive | inactive | inactive | inactive | inactive | inactive |  | inactive
24 | CCCC[N+]1(C)CCCCC1 |  | inactive | inactive | inactive | inactive | inactive | inactive | inactive |  | inactive
25 | O=C(O)CC(O)(CC(=O)O)C(=O)O |  | inactive | inactive | inactive | inactive | inactive | inactive | inactive |  | 
26 | CCCCCCCCCCCC(=O)O |  | inactive | inactive | inactive | inactive | inactive | inactive | 55.1 µM (active) and 63 µM (active) | inactive | 
27 | CCC[N+]1(C)CCCCC1 |  | inactive | inactive | inactive | inactive | inactive | inactive | inactive |  | inactive
28 | CCCCCCCCCCCCn1cc[n+](C)c1 |  |  | 34.8 µM (active) and inactive | inactive |  |  | inactive and 43.4 µM (active) | inactive | 49.4 µM (active) and inactive | 
29 | CC(=O)[O][Hg][c]1ccccc1 |  | 1.37 µM (active) and 2.19 µM (active) and 2.39 µM (active) | 485 nM (active) and 549 nM (active) and 1.34 µM (active) |  | 485 nM (active) and 692 nM (active) and 2.13 µM (active) | 304 nM (active) and 969 nM (active) and 422 nM (active) |  |  |  | 429 nM (active) and 545 nM (active) and 750 nM (active)
30 | CCCCCCCCCCCCCCCCn1cc[n+](C)c1 |  |  | 44.6 µM (active) and inactive and 24.6 µM (active) | inactive |  | inactive and 61.7 µM (active) and 30.7 µM (active) | inactive | inactive |  | 
31 | CN(C)[C@@H]1C(=O)C(C(N)=O)=C(O)[C@@]2(O)C(=O)C3=C(O)c4c(O)cccc4[C@@](C)(O)[C@H]3[C@H](O)[C@@H]12 | inactive | inactive | inactive | inactive | inactive | inactive | inactive | inactive | inactive | 
32 | O=C(O)C(Cl)(Cl)Cl |  | inactive | inactive | inactive | inactive | inactive | inactive | inactive |  | inactive
33 | CCCCCCCCn1cc[n+](C)c1 |  |  | inactive | inactive | inactive | inactive | inactive |  |  | 
